DAT uptake mod: modulates human dopamine transporter uptake under cocaine; Q01959; LLC-PK1 hDAT cells, [14C]-dopamine uptake with cocaine IC80; actives deviate in either direction; B-score at 10 µM; 110,000 compounds, 1.3% hits; AID 449768;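 active means Z score or B-score, a plate-position-corrected score, falls beyond the plate's 99.7% confidence bounds, in either direction; inactive means both scores lie inside the 99.7% bounds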;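 further: scored against the spread of the other compound wells on the same plate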
D1 mod: D1 dopamine receptor (human) allosteric modulation; P21728; HEK293 D1, CRE-luciferase, dopamine EC30 potentiation; actives deviate in either direction; B-score at 10 µM; 58,000 compounds, 5.9% hits; AID 641;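 active means luminescence count or its row- and column-corrected plate score outside the 99.7% band of the plate's sample wells, on either side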
Target sequence (P21728 whole entry, looked up): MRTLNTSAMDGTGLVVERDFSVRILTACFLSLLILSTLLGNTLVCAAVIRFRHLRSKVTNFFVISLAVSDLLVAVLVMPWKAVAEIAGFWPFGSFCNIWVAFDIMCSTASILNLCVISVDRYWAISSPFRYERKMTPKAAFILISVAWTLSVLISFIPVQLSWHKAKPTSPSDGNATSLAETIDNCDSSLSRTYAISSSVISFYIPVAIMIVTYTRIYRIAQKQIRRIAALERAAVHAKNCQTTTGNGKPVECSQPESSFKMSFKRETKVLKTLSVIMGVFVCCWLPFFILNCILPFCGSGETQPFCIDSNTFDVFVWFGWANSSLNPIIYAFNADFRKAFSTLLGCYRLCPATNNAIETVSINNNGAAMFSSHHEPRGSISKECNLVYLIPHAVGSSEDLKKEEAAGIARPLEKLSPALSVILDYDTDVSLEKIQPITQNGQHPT
Cav32 inh: human Cav3.2 channel inhibition, primary screen; AID 449739; B-score at 10 µM; 100,000 compounds, 4% hits; O95180; Cav3.2-expressing cells, Fluo-4 calcium fluorescence FDSS; active compounds read low;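 active means single-dose well whose peak fluorescence ratio is a statistical outlier from its plate by either plate-standardised score or position-corrected B-score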
PLAP act: activators of human placental alkaline phosphatase; AID 696; purified PLAP enzyme, luminescent substrate read-out; active compounds read high; P05187; activation fold at 20 µM; 96,000 compounds, 1.2% hits; in the data active means activation fold above about 2
PostGolgi ctrl: inhibits growth of the yeast control strain; efflux-deficient yeast background strain, growth absorbance A615, 16 h; inhibition, % at 10 µM; 98,000 compounds, 5% hits; AID 738
PostGolgi yeast: growth inhibition of a yeast mutant, post-Golgi transport screen; post-Golgi transport phenotypic cell assay; AID 739; inhibition, % at 10 µM; 98,000 compounds, 0.9% hits;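 further: yeast cells grown in 1536-well plates; yeast grown about 18 h at 30C before absorbance read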
An asterisk follows results filed as active. Shown are actives, neighbours in structure and some others; about 12% of the full set was active somewhere. Unless noted, no stated cut-off is given here; in the data, active means inhibition above about 30%; inactive means the rest.

How did Cc1cccc2cc(C(c3nnnn3Cc3ccc4c(c3)OCO4)N3CCCC3)c(=O)[nH]c12 (stereo not drawn) do in these assays?
DAT uptake mod: -0.54; D1 mod: -0.42; Cav32 inh: -1; PLAP act: 1.6; PostGolgi ctrl: 11; PostGolgi yeast: 7

How did CCN(CC)C(=O)CSC(=Nc1ccccc1F)NC#N do in these assays?
DAT uptake mod: 0.044; D1 mod: 0.0074; Cav32 inh: 1.3; PLAP act: 1.2; PostGolgi ctrl: -4; PostGolgi yeast: 3

How did Cc1csc(=N)n1CC(=O)N1CCc2ccccc21 do in these assays?
DAT uptake mod: -0.41; D1 mod: -0.92; Cav32 inh: 0.51; PLAP act: 0.8; PostGolgi ctrl: -4; PostGolgi yeast: -2

How did CSc1ccc(/C=N\NC(=O)CNc2ccc(C)cc2)cc1 do in these assays?
DAT uptake mod: 0.54; Cav32 inh: -0.11; PLAP act: 1; PostGolgi ctrl: -9; PostGolgi yeast: -7

How did CCCCOC(=O)Cn1c(=O)n(CC(=O)OCCCC)c2ccccc21 do in these assays?
DAT uptake mod: -0.08; Cav32 inh: -6.4*; PLAP act: 1.1; PostGolgi ctrl: 10; PostGolgi yeast: -1

What do the screens show for `Clc1ccc(CSc2nnc(-c3ccccn3)n2Cc2ccco2)c(Cl)c1`?
DAT uptake mod: 2.1; D1 mod: -1.3; Cav32 inh: -1.4; PLAP act: 1.7; PostGolgi ctrl: 52*; PostGolgi yeast: 4

What do the screens show for `Nc1[nH]n2c(=O)c3c(nc2c1N=Nc1ccc(Cl)cc1)CCCC3`?
DAT uptake mod: -0.026; Cav32 inh: -8.7*; PLAP act: 1.1; PostGolgi ctrl: 28; PostGolgi yeast: 3

What do the screens show for `Cc1ccc(S(=O)(=O)NC(=O)c2cc(C)n(CCCN3CCOCC3)c2C)cc1`?
D1 mod: -2.4*; PLAP act: 1.1; PostGolgi ctrl: 13; PostGolgi yeast: 12

How did O=C1COc2ccc(C(=O)c3ccccc3C(=O)NCc3ccco3)cc2N1 do in these assays?
DAT uptake mod: 0.41; Cav32 inh: -3; PLAP act: 0.8; PostGolgi ctrl: -3; PostGolgi yeast: 15

What do the screens show for `Clc1ccc(-c2nnc3sc(Cc4cccs4)nn23)c(Cl)c1`?
DAT uptake mod: 0.15; Cav32 inh: -0.42; PLAP act: 0.9; PostGolgi ctrl: 50*; PostGolgi yeast: -12

What do the screens show for `COc1ccc(OC)c(S(=O)(=O)N(C)CC(=O)Nc2ccccc2OC)c1`?
DAT uptake mod: 0.64; D1 mod: 0.54; Cav32 inh: 1.2; PLAP act: 0.9; PostGolgi ctrl: 10; PostGolgi yeast: -2

Results for CC1=CC(C)=Nc2ccccc2N1 ?
DAT uptake mod: -0.15; Cav32 inh: 1; PLAP act: 1; PostGolgi ctrl: 5; PostGolgi yeast: 0

How did CCOC(=O)N1CCN(c2ccc(S(=O)(=O)N(Cc3ccccc3)Cc3ccccc3)cn2)CC1 do in these assays?
DAT uptake mod: 0.51; D1 mod: -0.88; Cav32 inh: 0.64; PLAP act: 1.3; PostGolgi ctrl: -4; PostGolgi yeast: 34*

How did CCc1c(C2(O)CCCCC2)[nH]c2ccc(C#N)cc12 do in these assays?
DAT uptake mod: -0.24; Cav32 inh: 0.045

Results for O=C1c2cccnc2C(=O)N1Cc1ccccc1 ?
DAT uptake mod: -1; D1 mod: 3.6; Cav32 inh: -0.67; PostGolgi ctrl: 4; PostGolgi yeast: 7

Results for Cc1cc(C)cc(-n2c(C)cc(/C=N/NC(=O)CSc3ncccn3)c2C)c1 ?
DAT uptake mod: 1.6; Cav32 inh: -6.8*; PLAP act: 1.3; PostGolgi ctrl: 18; PostGolgi yeast: 41*

Results for C=CCn1c(C)cc(C(=O)CSc2nnc(NCc3ccccc3)s2)c1C ?
D1 mod: 0.035; PostGolgi ctrl: 96*; PostGolgi yeast: 62*

How did O=C(CSc1ncnc2nc[nH]c12)N1CCOCC1 do in these assays?
DAT uptake mod: -0.96; D1 mod: 0.14; Cav32 inh: 0.39; PLAP act: 1.1; PostGolgi ctrl: 15; PostGolgi yeast: 8

How did Nn1c(SCC(=O)NC2CCCc3ccccc32)nnc1-c1cccs1 (stereo not drawn) do in these assays?
DAT uptake mod: 0.098; D1 mod: -0.26; Cav32 inh: 0.26; PLAP act: 0.9; PostGolgi ctrl: -7; PostGolgi yeast: 5

How did O=[N+]([O-])c1ccc(NC(=S)N/C(=N/CS(=O)(=O)c2ccccc2)c2ccccc2)cc1 do in these assays?
DAT uptake mod: 0.57; Cav32 inh: -0.7; PLAP act: 0.8; PostGolgi ctrl: 3; PostGolgi yeast: 3

How did Cc1cc(Nc2ccc(Br)c(C)c2)n2nc(C)nc2n1 do in these assays?
DAT uptake mod: 0.032; Cav32 inh: -0.28; PLAP act: 1.6; PostGolgi ctrl: 9; PostGolgi yeast: -1

Results for CN1CCN(Cc2nc3c(c(=O)n(C)c(=O)n3C)n2Cc2ccccc2Cl)CC1 ?
D1 mod: 0.0035

What do the screens show for `O=C(O)CCc1ccc(-c2ccc(Cl)cc2)n1CC(=O)O`?
DAT uptake mod: 0.097; D1 mod: -3.7*; Cav32 inh: 0.4; PLAP act: 1.2; PostGolgi ctrl: 7; PostGolgi yeast: 4

What do the screens show for `CCOc1ccc(CC(=O)C2C(=O)CC(C)(C)CC2=O)cc1OCC`?
DAT uptake mod: -0.012; Cav32 inh: 0.23; PLAP act: 1; PostGolgi ctrl: 12; PostGolgi yeast: 7

What do the screens show for `CCc1cccc(NC(=O)CSC2=NS(=O)(=O)c3ccccc32)c1`?
DAT uptake mod: -1.6; Cav32 inh: -5.4*; PLAP act: 0.9; PostGolgi ctrl: 3; PostGolgi yeast: -7

Results for Cc1ccc(S(=O)(=O)/N=S(\C)CC2CC2(Cl)Cl)cc1 (stereo not drawn) ?
DAT uptake mod: -0.52; Cav32 inh: 0.35; PLAP act: 1.3; PostGolgi ctrl: 25; PostGolgi yeast: -7

What do the screens show for `Cc1ccc(-n2c(SCC(N)=O)nnc2-c2ccccn2)cc1C`?
DAT uptake mod: -0.53; D1 mod: 1.6; Cav32 inh: 2.4; PLAP act: 1.1; PostGolgi ctrl: 6; PostGolgi yeast: -7

Results for COc1ccc(-c2nn(-c3ccccc3)cc2C(=O)Nc2nccs2)cc1 ?
DAT uptake mod: 0.03; Cav32 inh: -5.8*; PLAP act: 1.6; PostGolgi ctrl: 25; PostGolgi yeast: 24

Results for O=C(/C=C/Nc1ccccc1Br)c1ccccn1 ?
DAT uptake mod: 0.012; D1 mod: -8.1*; Cav32 inh: 0.22; PLAP act: 1.1; PostGolgi ctrl: -6; PostGolgi yeast: 9

Results for O=c1cc(C23CC4CC(CC(C4)C2)C3)[nH][nH]1 ?
DAT uptake mod: -0.7; D1 mod: 0.21; Cav32 inh: -0.049; PLAP act: 1.2; PostGolgi ctrl: 14; PostGolgi yeast: -5

Results for CCOC(=O)C(NC(C)=O)(Nc1cccc(F)c1)C(F)(F)F (stereo not drawn) ?
DAT uptake mod: 0.33; D1 mod: -6.4*; Cav32 inh: -0.028; PLAP act: 0.9; PostGolgi ctrl: -5; PostGolgi yeast: 8

What do the screens show for `Cc1nc2scc(-c3cccs3)c2c(=O)n1CC(=O)O`?
DAT uptake mod: -0.00048; Cav32 inh: 0.95; PLAP act: 1.1; PostGolgi ctrl: -9; PostGolgi yeast: 2

Results for COc1c(O)cccc1[C@@H](O)C1CCN(CCc2ccc(F)cc2)CC1 ?
DAT uptake mod: -0.15; Cav32 inh: 0.22

Screens deposited in PubChem BioAssay by several laboratories.
